About 2,000 (36%) of roughly 5,500 compounds were called active. Another 18% or so got no clear call; they are omitted. Rule as the data show it: active = normalized growth mostly below about 0.91 (no sharp cut-off); inconclusive = no clear call, values can overlap the other calls; inactive = mostly above about 0.92. The list shows a part of the results.
Experiment: chemical genetic growth profiling, strain panel (AID 1159580);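 also: tested at 20 µM; growth read once vehicle control cultures reached saturation at 30 °C; 1 = growth at the plate median or of vehicle wells; lower values mean less growth of the strain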
Conditions: growth OD
[1] = S. cerevisiae deletion strains, locus YAL013W, strain DEP1, hits give low values
[2] = S. cerevisiae deletion strains, locus YBR229C, strain ROT2, hits give low values
[3] = S. cerevisiae deletion strains, locus YCL061C, strain MRC1, hits give low values
[4] = S. cerevisiae deletion strains, locus YDL101C, strain DUN1, hits give low values
[5] = S. cerevisiae deletion strains, locus YDR150W, strain NUM1, hits give low values
[6] = S. cerevisiae deletion strains, locus YEL061C, strain CIN8, hits give low values
[7] = S. cerevisiae deletion strains, locus YGR078C, strain PAC10, hits give low values
[8] = S. cerevisiae deletion strains, locus YHR030C, strain SLT2, hits give low values
[9] = S. cerevisiae deletion strains, locus YHR087W, strain rtc3, hits give low values
[10] = S. cerevisiae deletion strains, locus YJL187C, strain SWE1, hits give low values
[11] = S. cerevisiae deletion strains, locus YJR043C, strain POL32, hits give low values
[12] = S. cerevisiae deletion strains, locus YJR075W, strain HOC1, hits give low values
[13] = S. cerevisiae deletion strains, locus YKL190W, strain CNB1, hits give low values
[14] = S. cerevisiae deletion strains, locus YLR039C, strain RIC1, hits give low values
[15] = S. cerevisiae deletion strains, locus YLR058C, strain SHM2 (second series), hits give low values
[16] = S. cerevisiae deletion strains, locus YLR085C, strain ARP6, hits give low values
[17] = S. cerevisiae deletion strains, locus YLR262C, strain YPT6, hits give low values
[18] = S. cerevisiae deletion strains, locus YML094W, strain GIM5, hits give low values
[19] = S. cerevisiae deletion strains, locus YMR219W, strain ESC1, hits give low values
[20] = S. cerevisiae deletion strains, locus YMR263W, strain SAP30, hits give low values
[21] = S. cerevisiae deletion strains, locus YNL128W, strain TEP1, hits give low values
[22] = S. cerevisiae deletion strains, locus YNL153C, strain GIM3, hits give low values
[23] = S. cerevisiae deletion strains, locus YNL298W, strain CLA4 (second series), hits give low values
[24] = S. cerevisiae deletion strains, locus YNL322C, strain KRE1, hits give low values
[25] = S. cerevisiae deletion strains, locus YNR030W, strain Alg12, hits give low values
[26] = S. cerevisiae deletion strains, locus YOL006C, strain TOP1, hits give low values
[27] = S. cerevisiae deletion strains, locus YPL055C, strain LGE1, hits give low values
[28] = S. cerevisiae deletion strains, locus YPL241C, strain CIN2, hits give low values
[29] = S. cerevisiae deletion strains, locus YPR135W, strain CTF4, hits give low values

Measured: normalized growth

CN1CNc2c(c(=O)n(C)c(=O)n2C)C1
inactive: [1] 0.994 | [2] 0.999 | [3] 0.998 | [4] 0.974 | [5] 0.998 | [6] 0.996 | [7] 0.988 | [8] 1.04 | [9] 0.988 | [10] 1.01 | [11] 0.998 | [12] 1.02 | [13] 1.01 | [14] 1.03 | [15] 1 | [16] 0.979 | [17] 1.01 | [18] 0.974 | [19] 0.998 | [20] 1 | [21] 1 | [22] 0.983 | [23] 1.01 | [24] 0.998 | [25] 1 | [26] 1.02 | [27] 0.953 | [28] 1.07 | [29] 1.01 | S. cerevisiae strains, strain wild type, hits give low values 1

Cc1csc2ncnc(N/N=C\c3ccccc3Cl)c12
inactive: S. cerevisiae deletion strains, locus YAR019C, strain CDC15, hits give low values 0.959 | S. cerevisiae deletion strains, locus YBL105C, strain PKC1, hits give low values 0.96 | S. cerevisiae deletion strains, locus YBR135W, strain CKS1, hits give low values 0.968 | S. cerevisiae deletion strains, locus YBR136W, strain MEC1, hits give low values 0.962 | S. cerevisiae deletion strains, locus YBR160W, strain CDC28, hits give low values 0.954 | S. cerevisiae deletion strains, locus YDL017W, strain CDC7, hits give low values 0.97 | S. cerevisiae deletion strains, locus YDL028C, strain MPS1, hits give low values 0.968 | [4] 0.967 | S. cerevisiae deletion strains, locus YDL108W, strain KIN28, hits give low values 0.962 | S. cerevisiae deletion strains, locus YDL132W, strain cdc53, hits give low values 0.958 | S. cerevisiae deletion strains, locus YDL214C, strain PRR2, hits give low values 0.961 | S. cerevisiae deletion strains, locus YDR052C, strain DBF4, hits give low values 0.977 | S. cerevisiae deletion strains, locus YDR054C, strain cdc34, hits give low values 0.952 | S. cerevisiae deletion strains, locus YDR226W, strain ADK1, hits give low values 0.969 | S. cerevisiae deletion strains, locus YDR477W, strain SNF1, hits give low values 0.958 | S. cerevisiae deletion strains, locus YER123W, strain YCK3, hits give low values 0.931 | S. cerevisiae deletion strains, locus YER133W, strain GLC7, hits give low values 0.967 | S. cerevisiae deletion strains, locus YFL009W, strain cdc4, hits give low values 0.958 | S. cerevisiae deletion strains, locus YFL029C, strain CAK1, hits give low values 0.956 | S. cerevisiae deletion strains, locus YFR003C, strain YPI1, hits give low values 0.96 | S. cerevisiae deletion strains, locus YFR019W, strain FAB1, hits give low values 0.979 | S. cerevisiae deletion strains, locus YFR028C, strain CDC14, hits give low values 0.955 | S. cerevisiae deletion strains, locus YGR040W, strain KSS1, hits give low values 0.942 | S. cerevisiae deletion strains, locus YGR052W, strain FMP48, hits give low values 1.03 | S. cerevisiae deletion strains, locus YGR092W, strain DBF2, hits give low values 0.917 | [8] 1.01 | S. cerevisiae deletion strains, locus YHR079C, strain IRE1, hits give low values 0.997 | S. cerevisiae deletion strains, locus YHR082C, strain KSP1, hits give low values 1.05 | S. cerevisiae deletion strains, locus YHR205W, strain SCH9, hits give low values 0.968 | S. cerevisiae deletion strains, locus YIL147C, strain SLN1, hits give low values 0.968 | S. cerevisiae deletion strains, locus YJL095W, strain BCK1, hits give low values 0.994 | S. cerevisiae deletion strains, locus YJL128C, strain PBS2, hits give low values 0.946 | S. cerevisiae deletion strains, locus YJL157C, strain FAR1, hits give low values 0.947 | S. cerevisiae deletion strains, locus YJR016C, strain ILV3, hits give low values 0.956 | S. cerevisiae deletion strains, locus YJR066W, strain TOR1 (second series), hits give low values 0.918 | S. cerevisiae deletion strains, locus YJR066W, strain TOR1, hits give low values 1.05 | S. cerevisiae deletion strains, locus YKL048C, strain ELM1, hits give low values 0.976 | S. cerevisiae deletion strains, locus YKL067W, strain YNK1, hits give low values 0.947 | S. cerevisiae deletion strains, locus YKL101W, strain HSL1, hits give low values 0.951 | S. cerevisiae deletion strains, locus YKL193C, strain SDS22, hits give low values 0.957 | S. cerevisiae deletion strains, locus YKL203C, strain TOR2, hits give low values 1 | S. cerevisiae deletion strains, locus YLR113W, strain HOG1, hits give low values 0.882 | S. cerevisiae deletion strains, locus YLR133W, strain CKI1, hits give low values 0.951 | S. cerevisiae deletion strains, locus YLR403W, strain SFP1, hits give low values 0.931 | S. cerevisiae deletion strains, locus YML070W, strain DAK1, hits give low values 0.935 | S. cerevisiae deletion strains, locus YMR001C, strain CDC5, hits give low values 0.957 | S. cerevisiae deletion strains, locus YMR205C, strain PFK2 (second series), hits give low values 0.973 | S. cerevisiae deletion strains, locus YMR277W, strain FCP1, hits give low values 0.966 | S. cerevisiae deletion strains, locus YNL006W, strain LST8, hits give low values 0.973 | S. cerevisiae deletion strains, locus YNL020C, strain ARK1, hits give low values 0.958 | S. cerevisiae deletion strains, locus YNL161W, strain CBK1, hits give low values 0.956 | S. cerevisiae deletion strains, locus YNL183C, strain NPR1, hits give low values 1.02 | S. cerevisiae deletion strains, locus YNL207W, strain RIO2, hits give low values 0.965 | S. cerevisiae deletion strains, locus YNL222W, strain SSU72, hits give low values 0.961 | S. cerevisiae deletion strains, locus YNL307C, strain MCK1 (second series), hits give low values 0.962 | S. cerevisiae deletion strains, locus YOL078W, strain AVO1, hits give low values 0.957 | S. cerevisiae deletion strains, locus YOL136C, strain PFK27, hits give low values 0.942 | S. cerevisiae deletion strains, locus YOR061W, strain CKA2, hits give low values 0.973 | S. cerevisiae deletion strains, locus YOR119C, strain RIO1, hits give low values 1.01 | S. cerevisiae deletion strains, locus YOR231W, strain MKK1, hits give low values 0.927 | S. cerevisiae deletion strains, locus YOR329C, strain SCD5, hits give low values 0.96 | S. cerevisiae deletion strains, locus YPL031C, strain PHO85, hits give low values 0.959 | S. cerevisiae deletion strains, locus YPL153C, strain RAD53, hits give low values 0.944 | S. cerevisiae deletion strains, locus YPL204W, strain HRR25, hits give low values 0.936 | S. cerevisiae deletion strains, locus YPL209C, strain IPL1, hits give low values 0.949 | S. cerevisiae deletion strains, locus YPL256C, strain CLN2, hits give low values 0.901 | S. cerevisiae deletion strains, locus YPR025C, strain CCL1, hits give low values 0.968 | S. cerevisiae deletion strains, locus YPR106W, strain ISR1, hits give low values 0.955 | S. cerevisiae deletion strains, locus YPR111W, strain DBF20, hits give low values 0.943 | S. cerevisiae deletion strains, strain NNK1, hits give low values 0.959 | S. cerevisiae deletion strains, strain TSCII, hits give low values 0.957

O=C(N/N=C\c1ccccc1Cl)N/N=C\c1ccccc1Cl
inactive: [2] 0.989 | [3] 1 | [4] 0.992 | [5] 0.88 | [7] 1 | [9] 0.989 | [10] 0.987 | [11] 0.945 | [12] 0.988 | [15] 1 | [17] 0.871 | [19] 1 | [21] 0.976 | [22] 0.996 | [24] 0.977 | [26] 0.769
active: [1] 0.898 | [6] 0.834 | [8] 0.363 | [14] 0.753 | [16] 0.458 | [18] 0.773 | [20] 0.909 | [23] 0.588 | [25] 0.69 | [27] 0.765 | [28] 0.707 | [29] 0.553

O=C(N/N=C\c1ccccc1Cl)c1cccnc1
inactive: [1] 1.02 | [2] 1 | [4] 0.971 | S. cerevisiae deletion strains, locus YDL134C, strain PPH21, hits give low values 1.01 | [5] 0.932 | [6] 1.03 | [7] 1 | S. cerevisiae deletion strains, locus YGR229C, strain SMI1, hits give low values 1.01 | [8] 0.987 | [9] 1.01 | [10] 0.996 | [11] 0.995 | [12] 0.99 | [13] 1.01 | [14] 1.03 | [15] 1.01 | [16] 0.97 | [17] 1.01 | [18] 1 | [19] 1 | [20] 0.945 | [22] 1 | [23] 1 | [24] 1 | [25] 1.01 | [26] 1.03 | [27] 0.886 | [28] 0.996 | [29] 1

From PubChem BioAssay AID1159580 (chemical genetic matrix, 2015)
